Pf Dd2 growth: qHTS Primary assay for Inhibitors of Plasmodium falciparum Dd2 growth in vitro; P. falciparum Dd2 growth, SYBR Green, 72 h; Potency, µM (series often up to 28.9 µM), hits mostly inhibitors; actives 4.3% (n = 120,000); active means well fitted inhibition curve with a large enough effect; further: nearly all actives have a fitted effect of over 65% in size
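Readout: SYBR Green fluorescence, 485 nm excitation, 535 nm emission, after ~16 h lysis at 37C. Before that, Dd2-infected red cells (2.5% hematocrit) grew 72 h with compound, 29 uM top final concentration.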
Large screens that a line does not name were inactive; ! = not confirmed by another sample. Many of the other results were omitted from the sample, so hits are more common in it than they were.

O=C1NCCOCCN(S(=O)(=O)c2cccc3nsnc23)[C@H]2CCC[C@@H]12	none
O=C1NC2(CCCN(Cc3ccc(OC(F)(F)F)cc3)C2)COc2ccccc21 (stereo not drawn)	none
COCCN1Cc2ccc(NCC(C)C)nc2C(C)(C(=O)NCc2cccnc2)C1 (stereo not drawn)	none
Cc1cccc(Cn2nnc3c(=O)[nH]c(C4CCCN(C(=O)c5ccc(C(C)(C)C)cc5)C4)nc32)c1 (stereo not drawn)	Pf Dd2 growth 1µM
CCN(C(=O)C1CCC(=O)N(CCc2ccc(Cl)cc2)C1)C(C)C (stereo not drawn)	none
O=C(NC1C[C@H]2CC[C@@H](C1)N2C(=O)Cc1cccc(Cl)c1)c1ccncc1 (stereo partly drawn)	none
CCOc1cc(C2c3c(oc4ccccc4c3=O)C(=O)N2Cc2ccc(OC)cc2)ccc1O (stereo not drawn)	none
Cn1cnnc1-c1nn(C)c2c1CN(C(=O)c1n[nH]c3c1CCCCCC3)CC2	none
O=C(c1ccccc1F)N1CCC2(CC1)N=C(c1ccc(Cl)cc1)NO2	none
CCNC(=O)N1CCOc2ccc(CN3CCc4ccccc4C3)cc2C1	none
CNC(=O)c1cccc(-c2cnc(Nc3cccc(C(F)(F)F)c3)c3c2CCO3)c1	none
COC[C@@H]1CN(Cc2cc(F)ccc2F)C[C@H]1C(=O)NC1CC1	none
O=C(O)C1CC2(CCN(C(=O)c3ccccc3N3CCCC3)CC2)CN1 (stereo not drawn)	none
O=C(NC1CCN(c2cc(-c3ccc(F)cc3)[nH]n2)C1)c1ccc(F)c(F)c1 (stereo not drawn)	none
COCC(=O)N1CCOC[C@H](Oc2cnccn2)C1	none
Cc1ccc(-c2cccc(CN3CCCC(c4nc5ccc(F)cc5c(=O)[nH]4)C3)c2)c(C)c1 (stereo not drawn)	Pf Dd2 growth 12.6µM!
CCc1ccccc1NC(=O)CSc1nc2n[nH]c(C)c2c(=N)n1-c1cccc(C)c1	none
CCOc1ccc(C(=O)NCC(c2ccc3c(c2)OCO3)N2CCN(c3ccc(F)cc3)CC2)cc1 (stereo not drawn)	Pf Dd2 growth 11µM
Cc1ccc(S(=O)(=O)c2cn(CC(=O)Nc3ccc(Cl)cc3)c3ccc(F)cc3c2=O)cc1C	none
O=C1CCC2(CCNCC2)CN1CCCNc1cccnc1	none
CN1CCCC1c1nc(C2CN(C(=O)c3cnccn3)C2)no1 (stereo not drawn)	none
CCSc1nc(-c2ccccc2F)nc2c1Cc1c(CO)cnc(C)c1O2	none
C=CCNC(=O)c1ccc(-c2nnc3ccc(NC(=O)C4CCC4)cn23)cc1	Pf Dd2 growth 3.16µM
O=C(Cn1c(=O)oc2ccccc21)N1CCc2nn(CC3CC3)c(=O)n2CC1	none
COc1ccc([C@H](C)NC(=O)c2c(C)noc2-c2cc(OC)c(OC)c(OC)c2)cc1	none
CCN(C(=O)CSc1nc2ccccc2[nH]1)c1ccccc1	none
COc1ccc(NC(=O)CSc2nc(-c3ccccc3)c3ccccc3n2)cc1	none
CC(=O)N1CCCCC12Cc1ccccc1NC2=O (stereo not drawn)	none
O=C(Cn1ccn2nc3c(c2c1=O)CCCC3)NCc1ccccc1	none
COC(=O)CN1C(=O)[C@@H]2C[C@@H](O)CN2C2(CN(Cc3ccc(OC)cc3)C2)C1=O	none
CN1C(=O)C2(CCN(Cc3ccnn3C)C2)c2ccccc21 (stereo not drawn)	none
Cc1ccc2nc(Cl)c3cc(C(=O)N4CCCCC4C)sc3c2c1 (stereo not drawn)	none
COc1ccc(C2(C(=O)NCCc3ncc(C)n3C3CC3)CC2)cc1	Pf Dd2 growth 2.51µM
O=C(NCc1cccnc1)c1nc(-c2cccc(C(F)(F)F)c2)c2ccccn12	Pf Dd2 growth 7.9µM
COCCn1ccc2c(C(=O)Nc3ccc4c(c3)C(=O)N3CCC[C@H]3C(=O)N4)cccc21	none
c1cc(-c2nc3c(c(NCc4cn5c(n4)SCC5)n2)CCNCC3)ccn1	none
CCc1noc(-c2cn(C3CCN(C(=O)c4ccc(Cl)s4)CC3)nn2)n1	none
C=CCNC(=O)CN1CC2CC(C1)[C@H]1CCCC(=O)N1C2 (stereo partly drawn)	none
COc1ccccc1CNC(=O)C(C)C1CCOCC1 (stereo not drawn)	none
CCNC(=O)CC1=C2CCCCC2N(C)C1=O (stereo not drawn)	none
CCC(=O)C1=C(c2cccc([N+](=O)[O-])c2)N(C(=O)CC)n2c(nnc2-c2ccccc2)S1	Pf Dd2 growth 1.1µM
COc1cc(NC(=O)c2ccc3c(Cl)c4c(nc3c2)CCC4)cc(OC)c1OC	none
CC(C)n1cc(CN2CCCCCNC(=O)[C@@H]3CCC[C@@H]32)c2ccccc21	none
COc1ccc(OC)c(NC(=O)Cn2cc(C(=O)c3ccc(Cl)cc3)c(=O)c3cc(OC)ccc32)c1	Pf Dd2 growth 8.9µM
COCc1noc([C@@H]2CN(C(=O)CCc3nc4ccccc4[nH]3)C[C@H]2C(N)=O)n1	none
O=C(Nc1ccc2nc(SCCOc3ccccc3Cl)sc2c1)c1cccs1	Pf Dd2 growth 2.82µM
N#Cc1ccccc1CN1CCCC(c2nc(-c3cccnc3)no2)CCNC(=O)CC1 (stereo not drawn)	none
CCN(CC)c1ccc(NC(=O)CCS(=O)(=O)c2cccc3nsnc23)c(C)c1	none
O=C(CCS(=O)(=O)c1cc(Br)cc2c1N(C(=O)C1CC1)CC2)N1CCN(c2cccc(C(F)(F)F)c2)CC1	Pf Dd2 growth 10µM
Cc1ccc(F)cc1S(=O)(=O)N1CCC(CC(=O)NCc2ccccc2)C1 (stereo not drawn)	none
O=C1c2[nH]nc(-c3ccccc3O)c2C(c2ccc(F)cc2)N1CCO (stereo not drawn)	none
Cc1ccc(-c2nc(-c3nnn4c3COC(c3ccccc3Cl)C4)no2)cc1 (stereo not drawn)	none
CCOC(=O)C1CCCN(S(=O)(=O)c2cc3c4c(c2)CC(=O)N4CCC3)C1 (stereo not drawn)	none
CCn1cc(S(=O)(=O)c2cc(C)cc(C)c2)c(=O)c2cc(F)c(N3CCCCC3)cc21	none
CC(C)C(=O)NCC(c1ccc2c(c1)OCO2)N1CCN(c2ccccc2)CC1 (stereo not drawn)	none
Cc1ccc(-c2nnc(Nc3ccc(S(N)(=O)=O)cc3)c3ccccc23)cc1S(=O)(=O)N1CCCCC1	none
COc1cc(-c2nc3nc[nH]n3c2Nc2ccc(C(C)C)cc2)ccc1O	none
COC(=O)[C@H](Cc1ccc(OC)cc1)NC(=O)[C@@H]1CN(C(=O)c2cccc(F)c2)CCN1C(C)=O	none
CCOCCCNc1ncnc2c1CN(C1CCCNC1)C(=O)CN2C (stereo not drawn)	none
COc1ccccc1NC(=O)c1c(NCc2sccc2C)sc2c1CCCCC2	Pf Dd2 growth 11µM
COc1ccc(-c2cn3c(n2)CO[C@@H](CNC(=O)c2ccccc2OC)C3)cc1	none
CN(CC1CCOCC1)S(=O)(=O)Cc1ccccc1Cl	none
Cc1ccc(-c2nnc(Nc3ccc(O)cc3)c3ccccc23)cc1S(=O)(=O)NCC1CCCO1 (stereo not drawn)	Pf Dd2 growth 5.01µM
COc1ccc(CN2CCC3(Cc4ccccc4NC3=O)C2)cc1 (stereo not drawn)	Pf Dd2 growth 10µM
COc1cc(NC(=O)c2cc3c(N4CCSCC4)nc(C)cn3n2)cc(OC)c1OC	none
O=C(N1CCN(Cc2ccc(Cl)c(Cl)c2)CC1)C12CNCC1CNC2 (stereo not drawn)	none
